D2 PAM-1: potentiates the human D2 dopamine receptor allosterically; P14416; DiscoveRx D2 beta-arrestin cells, luminescence, 90 min; 100% = 57 uM dopamine signal; potentiation, % (concentration not given with the values); actives 0.23% (n = 360,000); AID 624464; in the data active means potentiation above about 50%; inconclusive means mostly about 30% to 49%
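D2 cells co-treated with compound plus 50 nM dopamine (EC20) for 90 min at 37 deg C to detect potentiation. Beta-arrestin recruitment was read as enzyme-fragment luminescence after 1 h at ambient temperature. Full response was set by 57 uM dopamine.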
D2 antagonist: antagonists of human D2 dopamine receptor. inhibition, % at 10 µM. actives 2% (n = 340,000). HEK293 TREx D2 cells, calcium flux, dopamine EC80. AID 485344; in the data active means inhibition above about 30%; inactive means below that, where a call was filed; further: 0% is about no effect
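Inhibition of EC80 dopamine-driven calcium flux, recorded kinetically, defines activity here; cells are a tetracycline-induced HEK293 T-REx line expressing force-coupled D2.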
D2 PAM-2: positively modulates the human D2 dopamine receptor allosterically; P14416; HEK293 T-REx D2, calcium flux, EC20 dopamine potentiation; potentiation, % at 10 µM; actives 0.34% (n = 340,000); AID 485347;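 active means potentiation over 3 SD above the plate norm, cut at about 30% in these data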; further: 0% is about no effect
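Potentiation of an EC20 dopamine calcium response is measured in a force-coupled, tetracycline-inducible Hek293 Trex D2 line. Compound-only kinetic reads over 180 s flag agonists before dopamine addition.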
D2 ag-1: D2 dopamine receptor (human) agonism; P14416; actives 0.53% (n = 340,000); HEK293 T-REx D2 cells, calcium flux agonist mode; AID 485358; activation, % at 2 µM;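 active means activation over 3 SD above normal in the single-dose calcium agonist read, cut at about 30% in these data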; further: 0% is about no effect
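Tetracycline-induced HEK293 T-REx cells with force-coupled D2 receptor, plated overnight at 30 C, loaded with no-wash calcium dye. After a 10 s baseline, compound was pin-added and calcium flux read kinetically for 180 s; calcium rises flagged agonists.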
D2 ag-2: human D2 receptor agonism in beta-arrestin assay. P14416. DiscoveRx PathHunter D2 beta-arrestin, luminescence, 90 min; 100% = 57 uM dopamine signal. activation, % (test concentration not listed). actives 0.084% (n = 360,000). AID 624465; in the data active means activation above about 40%; inconclusive means between about 15% and that limit
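DiscoveRx PathHunter D2 beta-arrestin cells (2,100/well) attached overnight, then compound-stimulated 90 min at 37 C in HBSS/10 mM HEPES/0.1% Tween-20 buffer; beta-galactosidase complementation read by luminescence after 1 h at ambient temperature. Dopamine 57 uM final (EC100) as control.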
D3 arrestin ag: activates human D3 dopamine receptor beta-arrestin recruitment; actives 4% (n = 2,300); DiscoveRx D3 beta-arrestin cells, luminescence, 90 min; Potency, µM (top dose mostly 76.9 µM), for the others: at the highest dose activation, hits mostly activators; shares compounds with D2 ag-1;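 further: potency means the concentration at half of the fitted maximal effect; 100% = dopamine control response; nearly all actives have a fitted effect of over 70% in size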
Target sequence (P35462 whole entry, looked up): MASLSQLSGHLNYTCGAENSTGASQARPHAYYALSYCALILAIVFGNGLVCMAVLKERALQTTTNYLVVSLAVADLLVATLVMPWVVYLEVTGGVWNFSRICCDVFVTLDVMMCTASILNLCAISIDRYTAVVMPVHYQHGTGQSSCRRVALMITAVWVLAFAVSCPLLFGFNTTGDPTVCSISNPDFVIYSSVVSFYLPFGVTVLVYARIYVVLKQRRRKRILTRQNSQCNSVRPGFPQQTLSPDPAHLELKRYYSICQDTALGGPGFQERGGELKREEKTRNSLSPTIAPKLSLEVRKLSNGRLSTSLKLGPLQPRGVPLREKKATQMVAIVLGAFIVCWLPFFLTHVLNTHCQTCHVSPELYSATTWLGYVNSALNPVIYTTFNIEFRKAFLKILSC
D2 ag-3: counter-screen for D3 agonists: human D2 dopamine receptor agonism; shares compounds with D2 ag-1; DiscoveRx PathHunter D2 beta-arrestin, luminescence, 90 min; response scale: percent relative to full dopamine signal; Potency, µM (top dose mostly 76.9 µM), for inactives: at the top dose activation, usual class: activators; actives 5.9% (n = 2,300); AID 720507; further: potency means the concentration at half of the fitted maximal effect; % of control where 0% means no effect; nearly all actives have a fitted effect of over 70% in size
Numbers without * were called inactive; u = inconclusive; x = no result given. Compounds with a hit are over-represented: about 2.4% of the library has one in this group of screens. Unless noted, the call rests on the fitted dose curve; in most records, active means well fitted activation curve with a large enough effect; inconclusive means small, poorly fitted or top-dose-only effect; inactive means flat fitted curve, though single readings scatter.

SMILES | D2 PAM-1 | D2 antagonist | D2 PAM-2 | D2 ag-1 | D2 ag-2 | D3 arrestin ag | D2 ag-3
CC(C)(C)OC(=O)N1CCC(CNC(=O)c2ccc(F)cc2)CC1 | -4 | 5 | -20 | 32* | 3 | -6% | 1%
Cc1ccc(S(=O)(=O)NCC(Nc2cccc(Cl)c2)c2ccccc2)cc1 (stereo unspecified) | x | x | 4 | 1 | x | x | x
COC(=O)c1cc(NC(=O)CC2Oc3ccccc3NC2=O)cc(C(=O)OC)c1 (stereo unspecified) | 2 | 2 | 4 | 26 | -1 | 0% | 0%
N/C(=N\OC(=O)c1ccco1)c1cccc(Br)c1 | 23 | 12 | 0 | 0 | 6 | x | x
CCC(=O)N1CCc2cc(S(=O)(=O)N3CCCCCC3)ccc21 | -13 | 31* | -11 | 37* | 5 | -6% | -2%
N#CC1=C(N)NC(SCC(=O)Nc2ccc(Br)cc2)=C(C#N)C12CCCCC2 | -36 | -41 | -18 | 75* | -1 | 7% | 8%
CCc1ccc(OCC(=O)N(Cc2ccc(OC)cc2)C2CCS(=O)(=O)C2)cc1 (stereo unspecified) | x | x | x | 0 | x | x | x
Cc1csc2nc(COC(=O)c3cccc(NC(=O)c4cccc(Cl)c4)c3)cc(=O)n12 | x | x | -1 | 1 | x | x | x
O=c1ccn(CCc2c[nH]c3ccccc23)c2c1CCCC2 | 3 | 19 | -19 | 43* | 2 | -5% | -1%
COc1ccc(C(=O)NCC(c2ccc(N(C)C)cc2)N2CCc3ccccc32)cc1 (stereo unspecified) | x | x | 8 | -4 | x | x | x
OC(CNCCc1ccc(C(F)(F)F)cc1)COc1cccc2ccccc12 (stereo unspecified) | -18 | 21 | 8 | 7 | -10 | 26% | 4%
C=C(C)C(=O)Nc1nnc(-c2ccccc2C)s1 | -23 | 52* | 10 | 0 | -1 | -5% | -4%
CCC(C)(C)C1CCC2(CC1)NC(=O)N(CC(=O)N(C)Cc1ccc3c(c1)OCCO3)C2=O (stereo unspecified) | 0 | 9 | -4 | 0 | 7 | 1% | 7%
O=C(c1cccs1)N1CCN(CCc2ccccc2)CC1 | -14 | 42* | -13 | 43* | 6 | 15% | 15%
Cc1cccc(N2CCN(Cc3nc(CC4CC4)no3)CC2)n1 | -4 | -33 | -10 | 30 | 2 | -5% | -5%
CCOC(=O)c1ccc(N2CN(CCc3ccccc3)CNC2=S)cc1 | -9 | -15 | 7 | 7 | -2 | -5% | -4%
O=c1[nH]c(CN2CCN(c3ccccc3)CC2)nc2scc(-c3ccccc3)c12 | -10 | 32* | 4 | 8 | -5 | u | 24%
Cc1ccc(S(=O)(=O)Nc2ccc3c(c2)c(C(=O)OC(C)C)c(C)n3S(=O)(=O)c2ccc(C)cc2)cc1 | x | x | x | 1 | x | x | x
COC(=O)Cc1ccc(NC(=S)N2CCN(c3ccc(OC)cc3)CC2)cc1 | -6 | -9 | 5 | 0 | -2 | x | x
O=S(=O)(c1ccccc1)c1nnn2c1nc(Nc1ccccc1)c1cc(Cl)ccc12 | x | x | 0 | 0 | x | x | x
CCOC(=O)C1CCCN(C2CCN(Cc3nc(Cc4ccccc4)no3)CC2)C1 (stereo unspecified) | -30 | 34* | -16 | 22 | 0 | -2% | 4%
CCOC(=O)c1c(C)[nH]c(C)c1S(=O)(=O)N1CCCC(C(=O)N2CCN(c3cc(C)ccc3C)CC2)C1 (stereo unspecified) | x | x | -3 | 1 | x | x | x
CCOC(=O)CN1C(=O)c2cccnc2Oc2ccccc21 | x | x | 5 | 1 | x | x | x
Cc1nnc(NC(=O)CSc2nnc(C(C)NC(=O)c3ccccc3F)n2C)s1 (stereo unspecified) | -5 | 16 | -10 | 0 | -2 | x | x
CC(C)OC(=O)c1c(NS(=O)(=O)c2ccccc2)sc2c1CCCC2 | -1 | 26 | 3 | 1 | -2 | -11% | -5%
SMILES | D2 PAM-1 | D2 antagonist | D2 PAM-2 | D2 ag-1 | D2 ag-2 | D3 arrestin ag | D2 ag-3
COc1ccccc1N1CCN(C(=O)c2ccco2)CC1 | 2 | x | x | x | 3 | x | x
O=C(Cc1ccccc1[N+](=O)[O-])NCCc1ccc(F)cc1 | -3 | -29 | 2 | 1 | -2 | x | x
CCOc1ccc(CNC(=O)Cn2cc3c(n2)-c2c(oc(C(=O)N4CCOCC4)c2C)CC3)cc1 | x | x | -8 | -1 | x | x | x
Cc1ccc(S(=O)(=O)c2cn(CC(=O)Nc3ccc4c(c3)OCO4)c3ccc(F)cc3c2=O)cc1 | x | x | -20 | x | x | x | x
COc1ccc(C(=N/O)/C(=N/O)c2ccc(OC)cc2)cc1 | 2 | 40* | 7 | 1 | 2 | -9% | -2%
Cc1nnc(SCC(=O)NCc2ccco2)n1Cc1ccccc1 | -15 | x | x | x | -1 | x | x
CC(=O)c1ccc(NC(=O)CSc2nccn2Cc2ccc3c(c2)OCO3)cc1 | x | x | 1 | 0 | x | x | x
CCOC(=O)c1cnn(CCOC(=O)c2ccc(F)cc2)c1NC(=O)c1ccc(F)cc1 | 3 | -5 | -1 | 0 | 1 | x | x
COc1cccc(COC(=O)C2CC(=O)N(Cc3ccccc3)C2)c1OC (stereo unspecified) | -4 | x | x | x | 1 | x | x
CCC(C)c1ccc(OCC(=O)Nc2cccc(C(=O)Nc3ccc(C(=O)O)cc3)c2)cc1 (stereo unspecified) | -12 | 5 | -26 | 64* | 3 | 22% | 1%
COc1ccc(CCC(=O)Nc2cccc(Cl)c2)cc1 | -19 | -11 | -9 | 0 | -2 | x | x
CCC(=O)Oc1ccc(C(=O)Nc2ccc3c(c2)OCO3)cc1 | -6 | 17 | 2 | -1 | 6 | 2% | 1%
Cc1ccccc1NC(=O)CN1CCc2ccccc2C1 | -12 | 40* | -24 | 68* | u | u | u
Cc1ccc(C)c(Nc2nnc(-c3ccc(C)c(S(=O)(=O)N4CCN(C)CC4)c3)c3ccccc23)c1 | x | x | 7 | -1 | x | x | x
COc1cccc(CN2CCN(c3ncccn3)CC2)c1 | 26 | 95* | -29 | 93* | 55* | u | 0.63µM*
Fc1ccccc1N1CCN(CC2CC3C=CC2C3)CC1 (stereo unspecified) | -7 | 74* | -15 | 79* | u | u | u
COc1cccc(N2CCN(C(=O)c3ccc(CS(=O)c4cccc(Cl)c4)o3)CC2)c1 (stereo unspecified) | x | x | 2 | x | x | x | x
O=C(NCCc1ccccc1)c1nc2nc(-c3cccs3)cc(C(F)(F)F)n2n1 | -8 | 40* | 0 | 0 | -2 | -4% | 7%

Screening data: PubChem, National Center for Advancing Translational Sciences (NCATS)
